Test results from PubChem BioAssay (EPA / NIEHS).
Several values for one entry are separate records, joined by “and”; a condition that tells them apart may be missing. Equal values may be shown once. Records with an inconclusive call do not appear. Activity calls are given as the source filed them. How the source made its calls: active means hit-call score of the fitted dose curve at least 0.9, where 1 is the maximum; inconclusive means response in the unintended direction; inactive means score below 0.9.

What follows are compounds tested against sheep Cyclooxygenase-2 (Cox2), PTGS2 (gene 443460) (UniProt P79208) (assay: NVS_ENZ_oCOX2: NovaScreen (NVS) Enzymatic Assay for sheep Cyclooxygenase-2 (Cox2) (AID 2283231)).
Sequence of sheep Cyclooxygenase-2 (Cox2), PTGS2 (gene 443460) (P79208 whole entry, looked up): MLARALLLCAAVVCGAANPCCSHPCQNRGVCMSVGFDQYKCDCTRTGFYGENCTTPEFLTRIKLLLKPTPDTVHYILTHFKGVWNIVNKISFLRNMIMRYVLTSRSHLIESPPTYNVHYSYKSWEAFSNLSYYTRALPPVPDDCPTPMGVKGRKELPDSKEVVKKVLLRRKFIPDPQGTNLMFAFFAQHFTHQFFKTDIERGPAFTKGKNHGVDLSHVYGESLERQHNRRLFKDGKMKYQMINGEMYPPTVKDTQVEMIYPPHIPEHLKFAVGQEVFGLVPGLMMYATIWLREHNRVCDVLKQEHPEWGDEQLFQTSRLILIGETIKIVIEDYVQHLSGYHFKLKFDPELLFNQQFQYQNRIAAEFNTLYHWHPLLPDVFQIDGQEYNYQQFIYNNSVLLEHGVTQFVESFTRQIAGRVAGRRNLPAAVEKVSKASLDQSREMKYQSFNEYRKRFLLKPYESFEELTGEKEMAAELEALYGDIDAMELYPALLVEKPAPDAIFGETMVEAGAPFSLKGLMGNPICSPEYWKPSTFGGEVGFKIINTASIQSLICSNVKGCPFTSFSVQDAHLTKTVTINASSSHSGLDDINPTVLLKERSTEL
How it was run: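 Enzyme from ovine placenta, cell-free; colorimetric absorbance read 0.66 hour after dosing, loss of signal vs DMSO. Screened in duplicate at 25 uM, then concentration-response up to 50 uM.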

Structure (SMILES)	AC50	outcome
CCNc1nc(Cl)nc(NC(C)C)n1	7.07 µM (active) and 12.4 µM (active)	
C=CC1(C)OC(=O)N(c2cc(Cl)cc(Cl)c2)C1=O (stereo unspecified)	5.97 µM (active)	
CCCN(CCC)c1c([N+](=O)[O-])cc(S(N)(=O)=O)cc1[N+](=O)[O-]		inactive
CON(C)C(=O)Nc1ccc(Cl)c(Cl)c1		inactive

Each compound was assayed against rat Adenylate Cyclase, Forskolin Stimulated, Adcy5 (gene 64532) (UniProt Q04400) (assay: NVS_ENZ_rACFSKBinding: NovaScreen (NVS) Enzymatic Assay for rat Adenylate Cyclase, Forskolin Stimulated (AID 2283232)).
Description: NVS_ENZ_rACFSKBinding is a biochemical, single-readout assay that uses extracted gene-proteins from Rat forebrain membranes in a tissue-based cell-free assay. Measurements were taken 1 hour after chemical dosing in a 48-well plate.NVS_ENZ_rACFSKBinding is one of one assay component(s) measured or calculated from the NVS_ENZ_rACFSKBinding assay. It is designed to make measurements of enzyme activity, a form of enzyme reporter, as detected with scintillation counting signals by Filter-based radiodetection technology.Data from the assay component NVS_ENZ_rACFSKBinding was analyzed into 1 assay endpoint. This assay endpoint, NVS_ENZ_rACFSKBinding, was analyzed in the positive analysis fitting direction relative to DMSO as the negative control and baseline of activity. Using a type of enzyme reporter, loss-of-signal activity can be used to understand changes in the enzymatic activity as they relate to the gene Adcy5. Furthermore, this assay endpoint can be referred to as a primary readout, because this assay has produced multiple assay endpoints where this one serves a enzymatic activity function. To generalize the intended target to other relatable targets, this assay endpoint is annotated to the lyase intended target family, where the subfamily is adenylyl cyclase.
(§1) Binding assays used specific radioligands (tritiated, iodinated) with non-radioactive competitive displacement ligands in agonist or antagonist protocols (as indicated) and various reference compounds and inhibitors to titrate specific binding to receptors and transporters. Most enzyme assays (CYPs, kinases, phosphatases, proteases, HDACs) used recombinant protein and specific substrates (fluorescence mostly, some colorimetric and radioactive) and inhibitors, followed by a biochemical separation of substrate and product. All assays for the biochemical HTS were initially run in duplicate at a single concentration (10 uM for CYP450 assays and 25 uM for all others). Assay-chemical combinations meeting a pre-defined threshold (e.g., 30% inhibition and other criteria defined below) were then run in singleton concentration-response format with maximum concentration of 20 uM for CYPs and 50 uM for all others. Each assay was run with positive and negative controls, and concurrent controls on every plate. The follow-up (secondary) screen tested active chemical-pairs in concentration series, as well as a few additional assays not tested in the primary screen, some selected negative inactives, and several cases re-run in the concentration series for confirmatory purposes.

Structure (SMILES)	outcome	AC50
CC(C)Oc1cc(-n2nc(C(C)(C)C)oc2=O)c(Cl)cc1Cl	inactive	
CN(C)C(=S)SSC(=S)N(C)C		6.85 µM (active)
CCCN(CCC)c1c([N+](=O)[O-])cc(S(N)(=O)=O)cc1[N+](=O)[O-]	inactive	
CNC(=S)S	inactive	
CS/C(C)=N/OC(=O)N(C)SN(C)C(=O)O/N=C(\C)SC		6.77 µM (active)
CCCCNC(=O)n1c(NC(=O)OC)nc2ccccc21	inactive	
CCCCNC(=O)OCC#CI		18.1 µM (active) and 19.4 µM (active)

Each compound was assayed against rat Acetylcholinesterase (AChE), Ache (gene 83817) (UniProt P37136) (assay: NVS_ENZ_rAChE: NovaScreen (NVS) Enzymatic Assay for rat Acetylcholinesterase (AChE) (AID 2283233)).
Sequence of rat Acetylcholinesterase (AChE), Ache (gene 83817) (P37136 whole entry, looked up): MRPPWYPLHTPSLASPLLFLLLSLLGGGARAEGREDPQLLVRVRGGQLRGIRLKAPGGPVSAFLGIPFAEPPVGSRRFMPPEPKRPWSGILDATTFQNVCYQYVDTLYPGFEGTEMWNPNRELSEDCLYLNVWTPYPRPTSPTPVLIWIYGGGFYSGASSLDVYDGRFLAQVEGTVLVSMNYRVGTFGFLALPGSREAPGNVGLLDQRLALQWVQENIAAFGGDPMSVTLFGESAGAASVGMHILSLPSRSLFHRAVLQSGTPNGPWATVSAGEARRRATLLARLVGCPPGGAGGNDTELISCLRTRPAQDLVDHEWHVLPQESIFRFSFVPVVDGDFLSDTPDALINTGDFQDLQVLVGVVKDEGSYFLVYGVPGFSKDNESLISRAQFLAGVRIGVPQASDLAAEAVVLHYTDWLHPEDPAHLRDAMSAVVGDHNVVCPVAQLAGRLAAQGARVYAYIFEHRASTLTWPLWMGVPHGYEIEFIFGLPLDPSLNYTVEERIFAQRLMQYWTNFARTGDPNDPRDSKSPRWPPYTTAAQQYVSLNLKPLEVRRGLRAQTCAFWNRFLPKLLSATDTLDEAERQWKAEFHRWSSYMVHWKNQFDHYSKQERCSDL
How it was run: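 Rat brain membrane acetylcholinesterase activity measured colorimetrically 0.33 h after compound addition, loss of signal relative to DMSO. Primary screen in duplicate at 25 uM; actives re-run as concentration-response with 50 uM top concentration.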

Structure (SMILES)	outcome	AC50
COP(=S)(OC)Oc1nc(Cl)c(Cl)cc1Cl	inactive	
CS/C(C)=N/OC(=O)N(C)SN(C)C(=O)O/N=C(\C)SC		2 µM (active)
COC(=O)C=C(C)OP(=O)(OC)OC		1.52 µM (active)
CNC(=O)ON=CC(C)(C)SC		6.41 µM (active)

These compounds were tested against rat Catechol-O-Methyl Transferase (COMT), Comt (gene 24267) (UniProt P22734) (assay: NVS_ENZ_rCOMT: NovaScreen (NVS) Enzymatic Assay for rat Catechol-O-Methyl Transferase (COMT) (AID 2283235)).
Sequence of rat Catechol-O-Methyl Transferase (COMT), Comt (gene 24267) (P22734 whole entry, looked up): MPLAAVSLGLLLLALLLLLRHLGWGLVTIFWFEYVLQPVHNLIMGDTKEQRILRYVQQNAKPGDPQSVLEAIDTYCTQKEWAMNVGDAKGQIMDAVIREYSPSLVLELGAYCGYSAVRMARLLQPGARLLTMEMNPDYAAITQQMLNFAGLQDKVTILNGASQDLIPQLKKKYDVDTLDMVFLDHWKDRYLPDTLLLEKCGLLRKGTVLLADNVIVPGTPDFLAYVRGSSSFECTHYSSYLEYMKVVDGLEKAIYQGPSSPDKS
How it was run: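 Cell-free enzyme activity with protein extracted from rat dorsal striatum, measured by HPLC with absorbance detection. Compounds screened at 25 uM in duplicate; actives then run in concentration-response up to 50 uM, loss of signal versus DMSO.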

Structure (SMILES)	outcome	AC50
COC(=O)N(OC)c1ccccc1COc1ccn(-c2ccc(Cl)cc2)n1	inactive	
COP(=S)(OC)Oc1nc(Cl)c(Cl)cc1Cl	inactive	
CCOC(=O)CC(SP(=S)(OC)OC)C(=O)OCC (stereo unspecified)	inactive	
N#Cc1cc(Br)c(O)c(Br)c1		0.677 µM (active)

Each compound was assayed against rat Constitutive Nitric Oxide Synthase (CNOS), Nos1 (gene 24598) (UniProt P29476) (assay: NVS_ENZ_rCNOS: NovaScreen (NVS) Enzymatic Assay for rat Constitutive Nitric Oxide Synthase (CNOS) (AID 2283236)).
Sequence of rat Constitutive Nitric Oxide Synthase (CNOS), Nos1 (gene 24598) (P29476 whole entry, looked up): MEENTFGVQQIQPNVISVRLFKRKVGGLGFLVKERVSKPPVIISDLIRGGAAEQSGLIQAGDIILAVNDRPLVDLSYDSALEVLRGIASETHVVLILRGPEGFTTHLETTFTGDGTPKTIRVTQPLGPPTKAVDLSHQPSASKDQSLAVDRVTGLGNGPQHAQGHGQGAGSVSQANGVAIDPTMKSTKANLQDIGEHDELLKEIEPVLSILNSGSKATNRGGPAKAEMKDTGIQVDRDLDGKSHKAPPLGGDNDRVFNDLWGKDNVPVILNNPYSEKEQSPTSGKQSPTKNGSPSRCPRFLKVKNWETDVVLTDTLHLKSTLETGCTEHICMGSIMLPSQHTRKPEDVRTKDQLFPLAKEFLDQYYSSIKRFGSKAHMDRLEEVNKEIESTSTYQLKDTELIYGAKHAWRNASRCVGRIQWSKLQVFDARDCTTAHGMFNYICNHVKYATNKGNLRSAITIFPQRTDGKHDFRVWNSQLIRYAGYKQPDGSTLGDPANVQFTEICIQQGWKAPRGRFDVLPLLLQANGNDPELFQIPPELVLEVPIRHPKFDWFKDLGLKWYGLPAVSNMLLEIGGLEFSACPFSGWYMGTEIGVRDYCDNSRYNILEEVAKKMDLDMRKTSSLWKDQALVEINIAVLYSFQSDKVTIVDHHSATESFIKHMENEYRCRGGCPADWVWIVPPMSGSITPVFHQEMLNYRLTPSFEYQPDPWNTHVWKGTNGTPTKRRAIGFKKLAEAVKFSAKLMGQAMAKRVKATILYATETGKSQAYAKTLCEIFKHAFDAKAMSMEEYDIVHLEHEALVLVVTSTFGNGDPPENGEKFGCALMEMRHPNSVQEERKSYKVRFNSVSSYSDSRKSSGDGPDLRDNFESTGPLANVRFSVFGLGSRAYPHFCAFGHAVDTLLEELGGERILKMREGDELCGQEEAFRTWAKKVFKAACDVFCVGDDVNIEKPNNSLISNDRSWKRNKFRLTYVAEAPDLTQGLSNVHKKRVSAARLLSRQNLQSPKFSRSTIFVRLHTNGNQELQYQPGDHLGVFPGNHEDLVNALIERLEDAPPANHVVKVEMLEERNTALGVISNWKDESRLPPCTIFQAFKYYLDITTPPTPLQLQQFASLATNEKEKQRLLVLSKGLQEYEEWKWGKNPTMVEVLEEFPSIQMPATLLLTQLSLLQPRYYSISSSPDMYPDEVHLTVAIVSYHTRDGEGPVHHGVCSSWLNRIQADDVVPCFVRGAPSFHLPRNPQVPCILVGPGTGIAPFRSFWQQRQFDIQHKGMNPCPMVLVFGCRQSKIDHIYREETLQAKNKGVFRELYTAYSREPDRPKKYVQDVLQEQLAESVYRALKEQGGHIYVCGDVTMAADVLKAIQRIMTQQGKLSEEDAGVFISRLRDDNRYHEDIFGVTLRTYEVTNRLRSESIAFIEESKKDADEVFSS
How it was run: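 Enzyme activity in rat brain membrane preparation, read 1 h after dosing by filter-based radiometric scintillation counting. Primary screen in duplicate at 25 uM; actives (e.g., ≥30% inhibition) then run in concentration-response up to 50 uM.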

Structure (SMILES)	outcome
CCCN(CCC)c1c([N+](=O)[O-])cc(S(N)(=O)=O)cc1[N+](=O)[O-]	inactive
CCOP(=S)(OCC)SCn1c(=O)oc2cc(Cl)ccc21	inactive
CCCCC(CC)COC(=O)c1ccccc1C(=O)OCC(CC)CCCC (stereo unspecified)	inactive
CCCCOC(=O)c1ccccc1C(=O)OCCCC	inactive

What follows are compounds tested on rat Monoamine Oxidase, MAO-A, Peripheral (MAOAP), gene 29253 (assay: NVS_ENZ_rMAOAP: NovaScreen (NVS) Enzymatic Assay for rat Monoamine Oxidase, MAO-A, Peripheral (MAOAP) (AID 2283237)).
Description: (§2) NVS_ENZ_rMAOAP is a biochemical, single-readout assay that uses extracted gene-proteins from Rat liver mitochondrial membranes in a tissue-based cell-free assay. Measurements were taken 1.17 hours after chemical dosing in a 96-well plate.NVS_ENZ_rMAOAP is one of one assay component(s) measured or calculated from the NVS_ENZ_rMAOAP assay. It is designed to make measurements of enzyme activity, a form of enzyme reporter, as detected with scintillation counting signals by Lysate-based radiodetection technology.Data from the assay component NVS_ENZ_rMAOAP was analyzed into 1 assay endpoint. This assay endpoint, NVS_ENZ_rMAOAP, was analyzed in the positive analysis fitting direction relative to DMSO as the negative control and baseline of activity. Using a type of enzyme reporter, loss-of-signal activity can be used to understand changes in the enzymatic activity as they relate to the gene Maoa. Furthermore, this assay endpoint can be referred to as a primary readout, because this assay has produced multiple assay endpoints where this one serves a enzymatic activity function. To generalize the intended target to other relatable targets, this assay endpoint is annotated to the oxidoreductase intended target family, where the subfamily is monoamine oxidase.
as §1, with “Assay-chemical combinations meeting a pre-defined threshold (e.g., 30% inhibition and other criteria defined below) were then run in singleton concentration-response format with maximum concentration of 20 uM for CYPs and 50 uM for all others.” left out

Structure (SMILES)	AC50	outcome
CC1COC(Cn2cncn2)(c2ccc(Oc3ccc(Cl)cc3)cc2Cl)O1 (stereo unspecified)	1.3 µM (active)	
CN(C)C(=S)SSC(=S)N(C)C		inactive
CC1=C(C(=O)Nc2ccccc2)SCCO1		inactive
CCCCNC(=O)OCC#CI	36.8 µM (active) and 25 µM (active)	
Cc1ccc(-c2c(Cl)nc(C#N)n2S(=O)(=O)N(C)C)cc1	3.36 µM (active)	
C=CCC1=C(C)C(OC(=O)C2C(C=C(C)C)C2(C)C)CC1=O (stereo unspecified)		inactive

Each compound was assayed against rat Monoamine Oxidase, MAO-B, Central (MAOBC), Maob (gene 25750) (UniProt P19643) (assay: NVS_ENZ_rMAOBC: NovaScreen (NVS) Enzymatic Assay for rat Monoamine Oxidase, MAO-B, Central (MAOBC) (AID 2283238)).
Sequence of rat Monoamine Oxidase, MAO-B, Central (MAOBC), Maob (gene 25750) (P19643 whole entry, looked up): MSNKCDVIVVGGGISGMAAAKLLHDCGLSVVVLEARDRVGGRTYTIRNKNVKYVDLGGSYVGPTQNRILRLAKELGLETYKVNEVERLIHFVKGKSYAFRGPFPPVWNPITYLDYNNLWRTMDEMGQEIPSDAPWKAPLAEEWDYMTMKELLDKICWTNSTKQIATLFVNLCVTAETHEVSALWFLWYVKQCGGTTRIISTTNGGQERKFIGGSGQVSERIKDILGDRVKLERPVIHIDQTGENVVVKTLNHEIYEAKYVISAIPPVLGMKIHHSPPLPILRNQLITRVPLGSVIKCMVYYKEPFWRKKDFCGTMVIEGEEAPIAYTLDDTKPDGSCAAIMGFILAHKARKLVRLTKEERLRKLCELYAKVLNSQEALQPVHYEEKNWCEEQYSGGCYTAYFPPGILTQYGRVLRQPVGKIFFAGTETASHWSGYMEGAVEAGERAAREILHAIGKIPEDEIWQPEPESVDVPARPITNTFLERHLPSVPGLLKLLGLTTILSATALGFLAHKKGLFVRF
Description: as §2, with “NVS_ENZ_rMAOBC” for “NVS_ENZ_rMAOAP”, “brain” for “liver mitochondrial membranes”, “plate.NVS_ENZ_rMAOBC” for “plate.NVS_ENZ_rMAOAP”, “NVS_ENZ_rMAOBC,” for “NVS_ENZ_rMAOAP,”, “Maob.” for “Maoa.”
as §1

Structure (SMILES)	outcome	AC50
CC(C)(C)c1ccc(CSc2cnn(C(C)(C)C)c(=O)c2Cl)cc1	inactive	
COc1nc(NC(C)C)nc(NC(C)C)n1		1.29 µM (active)
C=CC1(C)OC(=O)N(c2cc(Cl)cc(Cl)c2)C1=O (stereo unspecified)	inactive	
O=C(Nc1ccccc1)Nc1ccnc(Cl)c1	inactive	
COc1ccc(C(c2ccc(OC)cc2)C(Cl)(Cl)Cl)cc1		25 µM (active)
CON(C)C(=O)Nc1ccc(Cl)c(Cl)c1		16.1 µM (active) [middle of 4 runs]
C#CCOS(=O)OC1CCCCC1Oc1ccc(C(C)(C)C)cc1 (stereo unspecified)		13.3 µM (active)
CCCCNC(=O)OCC#CI	inactive	
CCOC(=O)CC(SP(=S)(OC)OC)C(=O)OCC (stereo unspecified)	inactive	

Each compound was assayed against sheep Cyclooxygenase-1 (Cox1), PTGS1 (gene 443551) (UniProt P05979) (assay: NVS_ENZ_oCOX1: NovaScreen (NVS) Enzymatic Assay for sheep Cyclooxygenase-1 (Cox1) (AID 2283239);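 further: actives reduce cyclooxygenase activity so potencies are for inhibitors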).
Sequence of sheep Cyclooxygenase-1 (Cox1), PTGS1 (gene 443551) (P05979 whole entry, looked up): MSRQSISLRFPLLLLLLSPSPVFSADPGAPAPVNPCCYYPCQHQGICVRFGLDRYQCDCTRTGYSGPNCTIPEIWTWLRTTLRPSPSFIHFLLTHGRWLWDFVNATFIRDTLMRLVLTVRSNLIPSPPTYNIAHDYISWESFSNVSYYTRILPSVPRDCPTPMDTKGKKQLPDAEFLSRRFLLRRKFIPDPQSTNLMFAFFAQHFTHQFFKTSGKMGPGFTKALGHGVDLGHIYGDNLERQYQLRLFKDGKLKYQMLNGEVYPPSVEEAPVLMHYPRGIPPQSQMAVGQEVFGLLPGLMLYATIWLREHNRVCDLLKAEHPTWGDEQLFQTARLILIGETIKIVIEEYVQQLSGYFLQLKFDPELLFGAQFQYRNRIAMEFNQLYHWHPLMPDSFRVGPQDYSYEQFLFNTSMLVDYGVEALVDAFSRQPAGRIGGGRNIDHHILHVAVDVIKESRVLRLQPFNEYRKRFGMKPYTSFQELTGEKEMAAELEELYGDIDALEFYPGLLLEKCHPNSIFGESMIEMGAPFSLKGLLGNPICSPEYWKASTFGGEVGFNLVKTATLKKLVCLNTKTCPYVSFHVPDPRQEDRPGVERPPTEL
How it was run: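 Cell-free colorimetric assay of enzyme activity in a native extract of ovine seminal vesicles. Absorbance was read 0.66 hour after compound addition. Loss of signal relative to the DMSO negative control was scored, with actives from the 25 uM duplicate primary screen retested in concentration series.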

Structure (SMILES)	outcome	AC50
CC(C)(C)c1ccc(CSc2cnn(C(C)(C)C)c(=O)c2Cl)cc1	inactive	
C=CCC1=C(C)[C@@H](OC(=O)[C@@H]2[C@@H](C=C(C)C)C2(C)C)CC1=O	inactive	
C=CC1(C)OC(=O)N(c2cc(Cl)cc(Cl)c2)C1=O (stereo unspecified)	inactive	
CN(C)C(=S)SSC(=S)N(C)C	inactive	
Oc1ccccc1-c1ccccc1		8.97 µM (active)
CON(C)C(=O)Nc1ccc(Cl)c(Cl)c1	inactive	
CO/C=C(/C(=O)OC)c1ccccc1Oc1cc(Oc2ccccc2C#N)ncn1	inactive	
CCCCOC(=O)c1ccccc1C(=O)OCCCC	inactive	
